# Vaccinia Venus: vaccinia inhibition (Venus reporter) | Potency, µM (titrated, usually from 36.5 µM), without a hit: at the top dose activity change, negative = inhibition, actives largely listed as inhibitors | AID 720580 | 330,000 compounds, 0.46% hits | Vaccinia virus Venus reporter expression, fluorescence; calls by dose curve; tested in A549 cells; also: potency is read from the fitted curve at half-maximal effect; nearly all actives have a fitted effect of over 30% in size
# HCMV antiviral: human cytomegalovirus inhibition; HFF cells, HCMV-luciferase reporter, 72 h; hits give low values; activity change, negative = inhibition, % at 57.5 µM; 410,000 compounds, 4.5% hits; in the data active = activity change below about -60%; inconclusive = no clear call, values can overlap the other calls; inactive = above about -39%
#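 HFF cells seeded 16 h at 37C, treated with compounds, infected with luciferase-reporter HCMV at MOI 1 PFU/cell; luciferase read at 72 h post infection, normalized to buffer-only and Salinomycin controls.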
# HCV inhibitor: inhibitors of hepatitis C virus infection; Huh7.5.1 HCVcc-Cre infection, luciferase reporter, 44 h; Potency, µM (top dose mostly 41.8 µM), for the others: top-dose activity change, negative = inhibition, actives largely listed as inhibitors; 340,000 compounds, 3.4% hits; active = well fitted inhibition curve with a large enough effect; inconclusive = small, poorly fitted or top-dose-only effect, or another doubt; inactive = no such curve, though single readings can be large or run the other way; also: potency is read from the fitted curve at half-maximal effect
#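 Cells seeded at 1,000/well and cultured 4 h, then compounds added followed by HCVcc-Cre virus (~0.5 moi). After 44 h further culture, luciferase substrate was added, plates held 15 min at room temperature, and luminescence read for 15 sec.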
# VACV mCherry inh: vaccinia inhibition (mCherry reporter); Potency, µM (doses to about 36.5 µM), for inactives: top-dose activity change, negative = inhibition, usual class: inhibitors; AID 720579; Vaccinia virus mCherry reporter infection, fluorescence; 310,000 compounds, 0.63% hits; calls by dose curve; tested in A549 cells; also: potency is read from the fitted curve at half-maximal effect; nearly all actives have a fitted effect of over 35% in size
# FMDV antiviral: blocks foot and mouth disease virus | FMDV antiviral cell-based qHTS | Potency, µM (highest dose often 57.9 µM), inactives show at the top dose activity change, negative = inhibition, usual class: inhibitors | 410,000 compounds, 1.2% hits | AID 1159524; calls by dose curve; tested in HEK293T cells; also: read-out not given here; potency is read from the fitted curve at half-maximal effect; nearly all actives have a fitted effect of over 45% in size
# Numbers without * were called inactive; i = inactive; ? = inconclusive; / = no result given; [ ] = remark or other dose. This is a sample that favours compounds with a hit; in the whole collection about 7.3% have one here. % is scaled to controls: 0 for no effect and ±100 for the full control effect.
SMILES,Vaccinia Venus,HCMV antiviral,HCV inhibitor,VACV mCherry inh,FMDV antiviral
COc1ccc(C2c3c(-c4ccccc4O)n[nH]c3C(=O)N2CCc2ccccc2)cc1 (stereo unspecified),-7%[7.34 µM],-67*,/,-3%[7.34 µM],-25%
CCN1CCc2nc3sc(C(=O)Nc4cccc(Cl)c4C)c(N)c3cc2C1,-26%,?,/,?,14µM*
COC(=O)c1cc(CSc2nc3ccccc3c(=O)n2C)oc1C,-5%,-74*,?,-14%,?
C=CCN1C[C@H](C(=O)N(CCCN(C)C)C(=O)NCC)C[C@@H]2c3cccc4[nH]cc(c34)C[C@H]21,/,/,/,/,-5%
CN(C)CCNc1ccc(CO)c2sc3ccc(O)cc3c(=O)c12,?,-97*,?,?,-16%
Clc1ccc(Nc2nccc3[nH]c(-c4ccccc4)nc23)cc1,/,-6,/,/,/
COC(=O)c1ccccc1NC(=O)c1c(C)oc2ncn(C)c(=O)c12,-3%,-91*,/,-3%,12%
Cc1nc(N2CCN(Cc3ccc4c(c3)OCO4)CC2)c2oc3ccccc3c2n1,-25%,-30,-8%,i,28µM*
O=C(Nc1ccc(Cl)c(C(F)(F)F)c1)c1ccc2c(c1)CCN2S(=O)(=O)c1ccccc1,?,-74*,/,?,-19%
CCOc1ccc(-c2cc(-c3nc(-c4ccc(C)cc4)no3)[nH]n2)cc1,-9%,-1,/,-20%,-7%
O=C(C[N+]1(CCO)CCOCC1)c1ccc(F)c2ccccc12,-30%,/,/,?,/
Cc1ccc(S(=O)(=O)N2CCN(c3nc(-c4cnccn4)nc4ccccc34)CC2)cc1,-10%,/,/,-15%,/
C[C@@H](O)CNC(C)(C)CC(=O)N[C@@H]1CCc2ccccc2N(Cc2ccc(-c3ccccc3-c3nn[nH]n3)cc2)C1=O,/,/,/,/,-18%
Cc1ccnc(Nc2nc(-c3c(C)nc4sccn34)cs2)c1,/,-76*,13µM*,/,?
CCO[C@@H]1OC(C(=O)Nc2ccccc2)=C[C@H](c2ccc3c(c2)OCO3)[C@H]1CCCO,-2%,8,0%,35%,0%
COc1ccc(CC(=O)Nc2nc(-c3ccncc3)cs2)cc1,-9%,-82*,?,-18%,-7%
COc1ccc(N2CCN(C(=O)c3cc(-c4ccc(C)c(F)c4)on3)CC2)cc1,-7%,7,/,-4%,-4%
COc1cccc(NC(=O)CC(C)S(=O)(=O)c2ccc3c(c2)NC(=O)CO3)c1 (stereo unspecified),-4%,-4,/,-1%,6%
COc1ccc(/C=N/Nc2cc(C)nc(-n3nc(C)cc3C)n2)c(OC)c1,?,-98*,?,6.3µM*,28µM*
Cc1ccc(C)c(S(=O)(=O)N2CCCCC2CCNC(=O)C(=O)NCc2ccco2)c1 (stereo unspecified),?,-33,11µM*,?,?
CCN(CC)CCOC(=O)c1ccc(NC(=O)COc2cc(=O)n(CC)c3ccccc23)cc1,/,-101*,?,/,5%
Cc1nnc2ccc(N3CCC4(CC3)OCCO4)nn12,2%,-62*,-11%,-8%,4%
CCOc1ccccc1NC(=O)c1nc(SCc2ccccc2F)ncc1Cl,6%,/,/,0%,/
CC(C)(C)c1cc(NCc2ccccn2)n2ncc(-c3ccc(Cl)cc3)c2n1,/,-15,?,/,4%
O=C(CCCN1C(=O)NC2(CCCC2)C1=O)Nc1ccc(F)cc1,-8%,-10,-34%,-15%,-2%
SMILES,Vaccinia Venus,HCMV antiviral,HCV inhibitor,VACV mCherry inh,FMDV antiviral
Cc1ccc(Cn2c(C)c3cnn(CC(=O)N4CCN(c5ccc(F)cc5)CC4)c(=O)c3c2C)cc1,-20%,?,/,-20%,?
COc1ccc(-c2cn3c(C)c(C(=O)Nc4ccncc4)sc3n2)cc1,2%,-36,4.5µM*,-15%,?
CCOc1ccccc1-n1nnc(-c2nc(-c3ccccc3C)no2)c1C,0%[7.34 µM],-37,/,-5%[7.34 µM],24%
O=C1C(C2=C(O)c3ccccc3C2=O)=Nc2ccccc21,/,-78*,10µM*,/,24%
COc1ccc(C(=O)NCCSc2c(C)[nH]c3ccccc23)cc1,-12%,-96*,/,-12%,-29%
COc1cccc(-c2cn3c(n2)sc2cc(C(=O)NC4CCCCCC4)ccc23)c1,?,/,/,-27%,2%
CC(=O)c1c(C)[nH]c(C(=O)COc2cc(C)cc(C)c2)c1C,/,-62*,?,/,-14%
COc1cc(=O)n2c(c1C(=O)NCc1ccco1)CCN(Cc1cccc(C(F)(F)F)c1)CC2,-3%,/,/,-8%,-8%
CN1CCCN(C(=O)CSc2nc3cccnc3n2C)CC1,/,8,/,/,/
